Screen size: about 5,500 compounds; about 2,000 (36%) were called active. Inconclusive results (about 18%) are left out. Rule as the data show it: active = normalized growth mostly below about 0.91 (no sharp cut-off); inconclusive = no clear call, values can overlap the other calls; inactive = mostly above about 0.92. This is one part of the list.
Experiment: chemical genetic growth profiling, strain panel (AID 1159580);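 also: tested at 20 µM; growth read once vehicle control cultures reached saturation at 30 °C; 1 = growth at the plate median or of vehicle wells; lower values mean less growth of the strain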
Settings: growth OD

Measured: normalized growth

C[C@]12CCC(=O)C=C1C=CC1C2CC[C@@]2(C)C1CC[C@@]2(O)CCC(=O)O (some centres not stated)
inactive: S. cerevisiae deletion strains, locus YJR075W, strain HOC1, active compounds read low 0.991 | S. cerevisiae deletion strains, locus YKL009W, strain mrt4, active compounds read low 0.962 | S. cerevisiae deletion strains, locus YKL068W, active compounds read low 0.995 | S. cerevisiae deletion strains, locus YKL085W, strain MDH1 (second series), active compounds read low 0.993 | S. cerevisiae deletion strains, locus YKL085W, strain MDH1, active compounds read low 0.993 | S. cerevisiae deletion strains, locus YKL160W, strain elf1, active compounds read low 0.996 | S. cerevisiae deletion strains, locus YKL190W, strain CNB1, active compounds read low 1.01 | S. cerevisiae deletion strains, locus YKR001C, strain vps1, active compounds read low 0.98 | S. cerevisiae deletion strains, locus YKR026C, strain gcn3, active compounds read low 1.03 | S. cerevisiae deletion strains, locus YKR091W, strain srl3, active compounds read low 1.01 | S. cerevisiae deletion strains, locus YLL001W, strain dnm1, active compounds read low 1.01 | S. cerevisiae deletion strains, locus YLL026W, active compounds read low 1 | S. cerevisiae deletion strains, locus YLL041C, strain sdh2, active compounds read low 1.01 | S. cerevisiae deletion strains, locus YLR027C, strain aat2, active compounds read low 1.01 | S. cerevisiae deletion strains, locus YLR039C, strain RIC1, active compounds read low 0.986 | S. cerevisiae deletion strains, locus YLR058C, strain SHM2, active compounds read low 0.994 | S. cerevisiae deletion strains, locus YLR102C, strain apc9, active compounds read low 0.999 | S. cerevisiae deletion strains, locus YLR113W, strain HOG1, active compounds read low 1.06 | S. cerevisiae deletion strains, locus YLR221C, strain rsa3, active compounds read low 1.01 | S. cerevisiae deletion strains, locus YLR258W, strain gsy2, active compounds read low 1.02 | S. cerevisiae deletion strains, locus YLR262C, strain YPT6 (second series), active compounds read low 0.93 | S. cerevisiae deletion strains, locus YLR262C, strain YPT6, active compounds read low 0.983 | S. cerevisiae deletion strains, locus YLR268W, strain sec22, active compounds read low 0.929 | S. cerevisiae deletion strains, locus YLR320W, strain mms22, active compounds read low 1.01 | S. cerevisiae deletion strains, locus YLR330W, strain CHS5, active compounds read low 1.02 | S. cerevisiae deletion strains, locus YLR342W, strain FKS1 (second series), active compounds read low 1.05 | S. cerevisiae deletion strains, locus YLR342W, strain FKS1, active compounds read low 0.995 | S. cerevisiae deletion strains, locus YLR357W, strain rsc2, active compounds read low 1.01 | S. cerevisiae deletion strains, locus YLR370C, strain arc18, active compounds read low 1.02 | S. cerevisiae deletion strains, locus YLR371W, strain rom2, active compounds read low 0.985 | S. cerevisiae deletion strains, locus YLR384C, strain iki3, active compounds read low 1.02 | S. cerevisiae deletion strains, locus YLR418C, strain cdc73, active compounds read low 0.977 | S. cerevisiae deletion strains, locus YML016C, strain PPZ1, active compounds read low 0.99 | S. cerevisiae deletion strains, locus YML032C, strain rad52, active compounds read low 0.978 | S. cerevisiae deletion strains, locus YML120C, strain ndi1, active compounds read low 1.02 | S. cerevisiae deletion strains, locus YML124C, strain tub3, active compounds read low 0.996 | S. cerevisiae deletion strains, locus YMR058W, strain fet3, active compounds read low 1.02 | S. cerevisiae deletion strains, locus YMR078C, strain ctf18, active compounds read low 0.979 | S. cerevisiae deletion strains, locus YMR125W, strain sto1, active compounds read low 1.04 | S. cerevisiae deletion strains, locus YMR129W, active compounds read low 1.03 | S. cerevisiae deletion strains, locus YMR205C, strain PFK2, active compounds read low 1.05 | S. cerevisiae deletion strains, locus YMR223W, strain ubp8, active compounds read low 1.01 | S. cerevisiae deletion strains, locus YMR231W, strain pep5, active compounds read low 1.02 | S. cerevisiae deletion strains, locus YMR263W, strain SAP30, active compounds read low 0.988 | S. cerevisiae deletion strains, locus YMR307W, strain GAS1, active compounds read low 1.01 | S. cerevisiae deletion strains, locus YNL067W, strain RPL9B, active compounds read low 0.969 | S. cerevisiae deletion strains, locus YNL071W, strain lat1, active compounds read low 1.01 | S. cerevisiae deletion strains, locus YNL128W, strain TEP1, active compounds read low 0.995 | S. cerevisiae deletion strains, locus YNL153C, strain GIM3, active compounds read low 0.977 | S. cerevisiae deletion strains, locus YNL183C, strain NPR1, active compounds read low 0.995 | S. cerevisiae deletion strains, locus YNL209W, strain ssb2, active compounds read low 1.02 | S. cerevisiae deletion strains, locus YNL233W, strain BNI4, active compounds read low 0.99 | S. cerevisiae deletion strains, locus YNL248C, strain rpa49, active compounds read low 1.04 | S. cerevisiae deletion strains, locus YNL250W, strain rad50, active compounds read low 0.993 | S. cerevisiae deletion strains, locus YNL271C, strain bni1, active compounds read low 0.986 | S. cerevisiae deletion strains, locus YNL298W, strain CLA4, active compounds read low 0.984 | S. cerevisiae deletion strains, locus YNL307C, strain MCK1, active compounds read low 0.989 | S. cerevisiae deletion strains, locus YNL322C, strain KRE1 (second series), active compounds read low 1.02 | S. cerevisiae deletion strains, locus YNL322C, strain KRE1, active compounds read low 1 | S. cerevisiae deletion strains, locus YNR049C, strain mso1, active compounds read low 1.02 | S. cerevisiae deletion strains, locus YNR052C, strain pop2, active compounds read low 0.996 | S. cerevisiae deletion strains, locus YOL006C, strain TOP1, active compounds read low 0.951 | S. cerevisiae deletion strains, locus YOL012C, strain htz1 1.54 | S. cerevisiae deletion strains, locus YOL147C, strain pex11, active compounds read low 0.989 | S. cerevisiae deletion strains, locus YOR001W, strain rrp6, active compounds read low 1 | S. cerevisiae deletion strains, locus YOR061W, strain CKA2, active compounds read low 0.995 | S. cerevisiae deletion strains, locus YOR069W, strain VPS5, active compounds read low 0.985 | S. cerevisiae deletion strains, locus YOR070C, strain gyp1, active compounds read low 1.03 | S. cerevisiae deletion strains, locus YOR080W, strain dia2, active compounds read low 1.02 | S. cerevisiae deletion strains, locus YOR083W, strain WHI5, active compounds read low 0.965 | S. cerevisiae deletion strains, locus YOR106W, strain vam3, active compounds read low 1.01 | S. cerevisiae deletion strains, locus YOR136W, strain idh2, active compounds read low 0.987 | S. cerevisiae deletion strains, locus YOR144C, strain elg1, active compounds read low 0.994 | S. cerevisiae deletion strains, locus YOR184W, strain ser1, active compounds read low 0.977 | S. cerevisiae deletion strains, locus YOR231W, strain MKK1, active compounds read low 1.05 | S. cerevisiae deletion strains, locus YOR265W, strain rbl2, active compounds read low 1.02 | S. cerevisiae deletion strains, locus YOR270C, strain vph1, active compounds read low 1.05 | S. cerevisiae deletion strains, locus YOR290C, strain snf2, active compounds read low 1.02 | S. cerevisiae deletion strains, locus YOR316C, strain cot1, active compounds read low 0.995 | S. cerevisiae deletion strains, locus YPL051W, strain arl3, active compounds read low 1 | S. cerevisiae deletion strains, locus YPL055C, strain LGE1, active compounds read low 1.02 | S. cerevisiae deletion strains, locus YPL078C, strain atp4, active compounds read low 1.01 | S. cerevisiae deletion strains, locus YPL106C, strain sse1, active compounds read low 1.01 | S. cerevisiae deletion strains, locus YPL240C, strain hsp82, active compounds read low 1.02 | S. cerevisiae deletion strains, locus YPL241C, strain CIN2, active compounds read low 1 | S. cerevisiae deletion strains, locus YPL256C, strain CLN2, active compounds read low 1.1 | S. cerevisiae deletion strains, locus YPR119W, strain clb2, active compounds read low 0.994 | S. cerevisiae deletion strains, locus YPR141C, strain kar3, active compounds read low 0.982 | S. cerevisiae deletion strains, locus YPR163C, strain tif3, active compounds read low 0.991 | S. cerevisiae deletion strains, locus YPR167C, strain met16, active compounds read low 0.995 | S. cerevisiae deletion strains, strain wtn01, active compounds read low 0.953 | S. cerevisiae strains, strain wild type, active compounds read low 1
